# The entries come from a sample that favours hits as a whole.
# LASV entry inh – qHTS for Inhibitors of binding or entry into cells for Lassa Virus | Lassa virus pseudotype entry inhibition, cell reporter | Potency, µM (series often up to 37.9 µM), inactives show top-dose activity change, negative = inhibition, most hits filed as inhibitors | 1.2% of 300,000 active | AID 540256, 2011; calls by dose curve; tested in HEK293 cells; also: potency is read from the fitted curve at half-maximal effect; % is scaled to controls: 0 for no effect and ±100 for the full control effect; nearly all actives have a fitted effect of over 50% in size
# Cycloheximide cs – Cycloheximide Counterscreen for Small Molecule Inhibitors of Shiga Toxin; AID 2314, 2010; 12% of 300,000 active; max response, %; cell reporter, cycloheximide protein synthesis inhibition counterscreen; in the data active = max response mostly above about 13%, no sharp cut-off; inactive = mostly below about 14%; also: read at 38.3 µM for the half of the compounds with a filed dose; 0% is about no effect
# MARV entry inh – qHTS for inhibitors of binding or entry into cells for Marburg Virus; AID 540276, 2011; Potency, µM (series often up to 37.8 µM), inactives show at the highest dose activity change, negative = inhibition, usual class: inhibitors; 1.8% of 300,000 active; Marburg virus pseudotyped entry inhibition, cell reporter; calls by dose curve; tested in HEK293 cells; also: potency is read from the fitted curve at half-maximal effect; % is scaled to controls: 0 for no effect and ±100 for the full control effect
# Shiga inhibitor – A qHTS for Small Molecule Inhibitors of Shiga Toxin; inhibition, % at 38.7 µM; AID 2315, 2010; 9.2% of 290,000 active; Vero cells, Shiga toxin protein synthesis inhibition reporter; in the data active = inhibition mostly above about 28%, no sharp cut-off; inactive = mostly below about 43%; also: 0% is about no effect
# VACV mCherry inh – qHTS for Stage-Specific Inhibitors of Vaccinia Orthopoxvirus: mCherry Reporter Primary qHTS | Vaccinia virus mCherry reporter infection, fluorescence | Potency, µM (highest dose often 36.5 µM), inactives show at the highest dose activity change, negative = inhibition, usual class: inhibitors | 0.63% of 310,000 active | AID 720579, 2013; calls by dose curve; tested in A549 cells; also: potency is read from the fitted curve at half-maximal effect; % is scaled to controls: 0 for no effect and ±100 for the full control effect; nearly all actives have a fitted effect of over 35% in size
# VACV Venus inh – qHTS for Stage-Specific Inhibitors of Vaccinia Orthopoxvirus: Venus Reporter Primary qHTS. 0.46% of 330,000 active. Vaccinia virus Venus reporter expression, fluorescence. Potency, µM (titrated, usually from 36.5 µM), for inactives: at the highest dose activity change, negative = inhibition, usual class: inhibitors; calls by dose curve; tested in A549 cells; also: potency is read from the fitted curve at half-maximal effect; % is scaled to controls: 0 for no effect and ±100 for the full control effect; nearly all actives have a fitted effect of over 30% in size
# Numbers without * were called inactive; i = inactive; ? = inconclusive; nt = not tested or not shown; + = active, no number; [ ] = dose if it differs, or a comment.
SMILES,LASV entry inh,Cycloheximide cs,MARV entry inh,Shiga inhibitor,VACV mCherry inh,VACV Venus inh
CCNC(=O)C(=O)Nc1ccc([N+](=O)[O-])cc1,11%,5,0%,-1,-7%,-16%
COc1ccc([C@]23Cc4ccccc4C(O2)C2=C(CC4(CCCCC4)OC2=O)O3)cc1,nt,37*,nt,+,nt,nt
O=C(CSc1cn[nH]n1)Nc1nc2ccccc2s1,nt,27*,-18%[46.1 µM],53*,1%,-14%
O=C(NCc1ccccn1)c1cc(-c2ccc(Br)cc2)nc2ccccc12,-5%,-2,?,-4,-1%,-11%
Cc1cc2oc(C(=O)Nc3sc4c(c3C(=O)NCc3ccccc3)CCCC4)cc(=O)c2cc1C,7%[46.1 µM],nt,7%[46.1 µM],nt,-2%,-12%
Cc1cc(NC(=O)/C=C/c2ccccc2)no1,18%,41*,-10%,63*,?,-15%
CN1N=C(N)c2cn(C3OC(COP(=O)(O)O)C(O)C3O)c3ncnc1c23 (stereo not given),-28%,nt,?,nt,?,-8%
CCc1ccc(NC(=O)C(CC)n2c(=O)c(C(F)(F)F)nc3ccccc32)cc1 (stereo not given),16%[46.1 µM],nt,nt,nt,-1%,3%
CC1CN(C(=S)SCCN2Cc3ccccc3C2=O)CC(C)O1 (stereo not given),38%,6,?,9,i,-15%
CCN(CC)C(=O)c1nn(-c2ccc(OC)cc2)c(=O)c2c(N)scc12,nt,-5,nt,-6,nt,nt
CC(=NNC(=S)N1CC2CCC(CC2)C1)c1cccc(C)n1,?,nt,?,nt,4µM*,?
Cc1ccc2c(c1)CC1(CN2C)C(=O)OC(C)(C)OC1=O,1%,7,-15%,2,7.1µM*,10µM*
CCOc1ccc2c(c1)NC(c1cccs1)=NC(c1ccc(F)cc1)=N2,1%[46.1 µM],nt,1%[46.1 µM],nt,-9%,-11%
Cc1ccc(C2=NN(S(=O)(=O)c3ccccc3)C(c3ccccc3O)C2)cc1 (stereo not given),?,20*,?,69*,?,-18%
CCc1ccc(NC2=NCC(c3ccccc3)S2)cc1 (stereo not given),-9%,58*,-29%[46.1 µM],82*,-9%,-9%
CCOc1ccc(/C=N/NC(=O)c2cc(-c3ccccc3)nc3ccccc23)cc1O,nt,9,3%,-4,nt,nt
COc1ccc(-c2nc(-c3cccc(C(F)(F)F)c3)no2)cc1OC,2%,-4,25%,-10,nt,nt
O=C(COC(=O)c1ccccc1Br)NCCc1ccc(F)cc1,5%,31*,2%,-9,i,-1%
O=C(NCc1ccco1)C1CCN(S(=O)(=O)c2cccc([N+](=O)[O-])c2)CC1,20%[46.1 µM],-2,16%[46.1 µM],-5,-2%,-1%
NC(=S)N/N=C/c1ccc2ccccc2c1,8%,27*,?,-8,0.35µM*,1µM*
COc1ccc(C(CNC(=O)c2ccc(-c3cccc(C(F)(F)F)c3)o2)N2CCOCC2)cc1 (stereo not given),-26%[46.1 µM],nt,?,nt,-10%,?
CCOc1ccccc1N1CCN(C(=O)CCCc2nc3ccccc3s2)CC1,1%,-2,?,8,-13%,-4%
COc1ccc2nc(-c3ccccn3)[nH]c2c1,nt,36*,nt,59*,nt,nt
COc1ccc2c(c1)[nH]c1c(=O)n(Cc3ccccn3)cnc12,?,11,4%,3,nt,-18%
O=C(N/N=C/c1ccc([N+](=O)[O-])o1)c1cc2ccccc2o1,nt,11,nt,-11,nt,nt
COc1ccc(-c2coc3cc(OC(=O)N4CCOCC4)ccc3c2=O)cc1,?,26*,-11%[46.1 µM],31*,i,-4%
CCOC(=O)c1c(C)[nH]c(C(=O)CC(=O)OC)c1C,nt,10,nt,41,nt,nt
COc1ccc2c(c1)Cc1sc(NC(=O)c3ccccc3)nc1-2,-23%,48*,-13%[46.1 µM],145*,-10%,-28%
CCCOc1ccc(C(=O)Nc2cccc(-c3nc4ccccc4[nH]3)c2)cc1,-17%[46.1 µM],nt,1%[46.1 µM],nt,18%,-21%
CN(Cc1ccccc1)S(=O)(=O)c1cc(Br)cc2c1N(C(=O)C1CC1)CC2,?,nt,-30%[46.1 µM],nt,-17%,-3%

# Screens (PubChem)
